Hits are enriched below; roughly 2.9% of the tested compounds scored in any of these assays.
MEKK3 PB1 HTS = MEKK3-MEK5 PB1 interaction, increase or decrease; Q99759; 290,000 compounds, 1.4% hits; binding response (% of control), % at 10 µM; bead-based flow cytometry, Alexa488-MEK5 binding to MEKK3; actives lie on both sides; 0 = blocked by unlabeled MEK5, 100 = vehicle;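 active means binding response more than 3 SD above or below the average of its plate-row segment, actives on both sides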;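 further: Alexa488 bead fluorescence after subtracting the streptavidin-only scavenger bead signal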
Beta2AR agonist = agonists of human beta-2 adrenergic receptor inducing internalization | Am2.2-beta2AR cells, FAP receptor internalization, flow cytometry | response, % (no concentration beside the values) | 340,000 compounds, 0.43% hits;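 active means response above a set limit, near 3 SD of response in nonfluorescent compounds, cut at about 42% in these data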
Target sequence (P07550 whole entry, looked up): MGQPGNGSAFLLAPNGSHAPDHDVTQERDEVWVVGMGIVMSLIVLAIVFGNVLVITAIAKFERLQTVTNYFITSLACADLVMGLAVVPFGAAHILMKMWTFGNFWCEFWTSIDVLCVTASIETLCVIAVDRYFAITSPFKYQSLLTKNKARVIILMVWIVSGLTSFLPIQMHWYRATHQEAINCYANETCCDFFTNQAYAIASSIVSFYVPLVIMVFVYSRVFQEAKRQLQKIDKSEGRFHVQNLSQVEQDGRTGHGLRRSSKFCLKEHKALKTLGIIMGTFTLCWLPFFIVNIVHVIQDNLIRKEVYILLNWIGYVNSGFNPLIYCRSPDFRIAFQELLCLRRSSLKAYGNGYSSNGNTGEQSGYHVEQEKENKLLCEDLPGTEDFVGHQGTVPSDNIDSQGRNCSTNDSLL
MEKK2 WT-MEK5 = raises or lowers MEK5 binding to wildtype human MEKK2 PB1 domain. bead flow cytometry, Alexa488-MEK5 binding to MEKK2 WT; actives lie on both sides. binding response (% of control), % at 10 µM. 290,000 compounds, 1.1% hits; in the data active means binding response below about 67% or above about 130%
MEKK2 mut-MEK5 = signal of MEK5 binding to mutant human MEKK2 PB1 domain; bead flow cytometry, Alexa488-MEK5 binding to MEKK2 mutant; percent response, % at 10 µM; 290,000 compounds, 0.35% hits; AID 1530; in the data active means percent response above about 24%, passing the limit was not always enough
GRK2 aptamer HTS = inhibitors of human GRK2 displacing RNA aptamer; P25098; AID 488847; bead flow cytometry, FAM-aptamer displacement from GRK2; 330,000 compounds, 0.59% hits; inhibition of aptamer binding, % at 10 µM;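 active means inhibition of aptamer binding above 40%, roughly 3 SD of noise, on plates passing a quality check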;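 further: median bead fluorescence of bound FAM aptamer so fluorescent compounds give negative values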
MEKK2wt confirm = raises or lowers MEK5 binding to wildtype human MEKK2, retest; shares compounds with MEKK3 PB1 HTS; 5,900 compounds, 2.4% hits; bead flow cytometry, Alexa488-MEK5 binding to MEKK2 WT; actives lie on both sides; binding response (% of control), % at 10 µM; AID 1892; in the data active means binding response below about 16% or above about 210%; inactive means in between
MEKK2mut confirm = signal of MEK5 binding to mutant human MEKK2, retest; shares compounds with MEKK3 PB1 HTS; bead flow cytometry, Alexa488-MEK5 binding to MEKK2 mutant; percent response, % at 10 µM; 5,900 compounds, 2% hits; in the data active means percent response mostly above about 71%, no sharp cut-off; inactive means mostly below about 38%;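 further: higher means compound restores mutant binding toward wildtype level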
MEKK3-MEK5 inh = MEKK3-MEK5 PB1 inhibition, single concentration confirmation. 5,900 compounds, 1.8% hits. bead flow cytometry, Alexa488-MEK5 binding to MEKK3; hits give low values. binding response (% of control), % at 10 µM. shares compounds with MEKK3 PB1 HTS;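 active means binding response below 72% of control, or above a set upper limit, though filed actives all read lower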;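 further: 100% = DMSO only wells and 0% = binding blocked by excess unlabeled MEK5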
Active calls of the source: *; x = not tested or not shown; [ ] = another dose, or the depositor's remark.

SMILES | MEKK3 PB1 HTS | Beta2AR agonist | MEKK2 WT-MEK5 | MEKK2 mut-MEK5 | GRK2 aptamer HTS | MEKK2wt confirm | MEKK2mut confirm | MEKK3-MEK5 inh
CCOC(=O)c1ccc(N2C(=O)CC(Nc3ccc(O)cc3)C2=O)cc1 (configuration not stated) | 128* | 5 | 110 | 28 | 0 | 100 | 8 | 104
CCOCCCNC(=O)C(NC(=O)c1ccccc1O)c1ccc(C)cc1 (configuration not stated) | 104 | 5 | 105 | 7 | 0 | x | x | x
COc1ccc([C@H]2CC(=O)C=C(c3c(OC)cccc3OC)C2)cc1 | x | -6 | x | x | 1 | x | x | x
CCOc1ccc(C(C)NC(=O)C2CCCC2)cc1 (configuration not stated) | 76 | -12 | 73 | -11 | 0 | x | x | x
CN(C)S(=O)(=O)c1cccc(NC(=O)CCc2nc3cc(S(=O)(=O)N4CCOCC4)ccc3n2C)c1 | x | -1 | x | x | 0 | x | x | x
CCC1(O)CC2CN(CCc3c([nH]c4ccccc34)C(C(=O)OC)(c3cc4c(cc3OC)N(C=O)C3C(O)(C(=O)OC)C(OC(C)=O)C5(CC)C=CCN6CCC43C65)C2)C1 (configuration not stated) | x | 1 | x | x | x | x | x | x
Cc1cc(Cl)ccc1OCCCC(=O)NN | 97 | 4 | 97 | -2 | 0 | x | x | x
Cc1ccc(C23CC4CC(CC(C(=O)NN)(C4)C2)C3)cc1 | 101 | -5 | 100 | 3 | 0 | x | x | x
CCOC(=O)/C(=C\c1ccc(N2CCC(c3ccccc3)=N2)cc1)C(C)=O | x | -95 | x | x | x | x | x | x
CCCCCCCCCCn1ccc(=N)cc1 | 125 | 15 | 148* | 30 | 0 | 126 | 21 | 108
COc1ccc(C(=O)COc2ccc(C(C)=O)cc2OC)cc1OC | x | -8 | x | x | x | x | x | x
COc1ccc(NC(=O)c2nc3ccccc3s2)cc1 | 94 | -8 | 94 | -4 | 0 | x | x | x
COc1ccccc1C(=O)Nc1cccc2cccnc12 | 119 | 4 | 116 | 7 | 1 | x | x | x
CCOc1ccc(/C=C2\SC(=S)N(Nc3ccccc3)C2=O)cc1OC | 128* | 22 | 66 | -2 | 8 | 65 | -16 | 93
CC(=O)C1=C(O)C(=O)N(Cc2ccco2)C1c1cccc(F)c1 (configuration not stated) | 129* | -4 | 113 | 0 | 0 | 97 | -7 | 96
O=C(Nc1cccc(Cl)c1)N1CCN(C/C=C/c2ccccc2)CC1 | 107 | -13 | 139* | 16 | 1 | 113 | 8 | 101
Cc1cc2cc(CN(CCN(C)C)C(=S)NCc3ccco3)c(=O)[nH]c2cc1C | 84 | 9 | 160* | 8 | 0 | 118 | 8 | 103
N#CCCN1CCN(C(=O)c2c(N)no[n+]2[O-])CC1 | 128* | 1 | 112 | 0 | 0 | 99 | -5 | 102
C[C@H](NC(=O)c1ncn(Cc2ccccc2)c1C(=O)N[C@@H](C)c1ccccc1)c1ccccc1 | x | 3 | x | x | 0 | x | x | x
COc1ccc(/C=C2/C(=O)N(Cc3ccccc3)N=C2C)cc1 | 128* | 18 | 104 | 3 | 0 | 98 | 2 | 93
COC(=O)C1=C(C)NC2=C(C(=O)CC(c3cccs3)C2)C1c1ccsc1 (configuration not stated) | 101 | 2 | 99 | -2 | 0 | x | x | x
COC(=O)c1cccc(-n2c(C)cc(C=O)c2C)c1 | 127 | -8 | 105 | 0 | 0 | x | x | x
CN(CC(=O)NCc1ccccn1)S(=O)(=O)c1ccc(Br)cc1 | 114 | -5 | 106 | 1 | 0 | x | x | x
O=C(/C=C/c1ccco1)Nc1cccc2cccnc12 | 62*[inhibitor] | -6 | 91 | 0 | 12 | 96 | -4 | 100
NS(=O)(=O)c1ccc(NNC(=O)c2ccccc2)cc1 | 101 | -2 | 98 | 0 | 0 | x | x | x
SMILES | MEKK3 PB1 HTS | Beta2AR agonist | MEKK2 WT-MEK5 | MEKK2 mut-MEK5 | GRK2 aptamer HTS | MEKK2wt confirm | MEKK2mut confirm | MEKK3-MEK5 inh
C=CCOc1ccccc1C1C2=C(CC(C)(C)CC2=O)Nc2c1c(=O)n(C)c(=O)n2C (configuration not stated) | x | 0 | x | x | 0 | x | x | x
Cc1ccsc1C(=O)Nc1ccc2c(c1)OCCO2 | 138* | -24 | 106 | 0 | 1 | 106 | 3 | 105
O=C(CN1C(=O)CSCC1=O)Nc1ccc2c(c1)OCO2 | 136* | -3 | 103 | 0 | 0 | 100 | 2 | 104
Cc1ccc(C(=O)Nc2ccncc2)cc1[N+](=O)[O-] | 102 | -3 | 102 | -4 | 0 | x | x | x
CCOC(=O)c1[nH]ncc1CN1CCCC(C(=O)c2cc(Cl)ccc2OC)C1 (configuration not stated) | 74 | 1 | 95 | -11 | 1 | x | x | x
N=C1/C(=C\c2ccc(SCc3ccccc3)o2)C(=O)N=C2SC(CC(=O)N3CCOCC3)=NN12 | 48*[inhibitor] | -7 | 50 | -12 | 4 | 94 | -6 | 94
Cc1ccc(S(=O)(=O)N2[C@@H](c3cccc(C)c3)C(C(=O)O)=C[C@H]2C(C)(C)C)cc1 | x | 5 | x | x | 4 | x | x | x
CN1/C(=C\C(=O)c2cccnc2)C(C)(C)c2ccccc21 | 147* | -1 | 105 | 0 | 2 | 85 | -9 | 76
O=C1NCCN(Cc2cccc(Oc3ccccc3)c2)C1CC(=O)N1CCCO1 (configuration not stated) | 99 | -11 | 90 | -15 | 0 | x | x | x
Cc1ccc(C(=O)NCC(=O)OCc2nnc(-c3ccc([N+](=O)[O-])cc3)o2)s1 | x | -3 | x | x | 5 | x | x | x
Cc1csc(NC(=O)CCn2c(=O)sc3ccccc32)n1 | 70*[inhibitor] | -7 | 81 | -7 | 2 | 100 | 2 | 102
Cc1ccc(NC(=O)c2ccncc2)cc1[N+](=O)[O-] | 152* | -2 | 105 | 0 | 2 | 104 | 6 | 107
Cc1cccc(Cn2cc(/C=C/[N+](=O)[O-])c3ccccc32)c1 | 86 | 11 | 57*[inhibitor] | -11 | 5 | 90 | -7 | 100
COc1ccc(C[C@H]2CN3C(=NC[C@H]3Cc3ccccc3)N2CCNC(=O)c2ccc(C)c(Br)c2)cc1 | 105 | -4 | 154* | 27* | 0 | 176 | 26 | 105
CCCNC(=S)NC1CC2CCC(C1)N2Cc1ccccc1 (configuration not stated) | 82*[inhibitor] | -1 | 88 | -11 | 0 | 101 | 1 | 98
N#Cc1cc2c(nc1Cl)CCC2 | 99 | -2 | 97 | -2 | 1 | x | x | x
O=C(NCc1nc2ccccc2[nH]1)C1=C[C@@H](c2ccc3c(c2)OCO3)C[C@@H](OCc2ccc(CO)cc2)O1 | 92 | x | 86 | -8 | x | x | x | x
COC(=O)c1ccc(C)c(-n2c(C)cc(C=O)c2C)c1 | 150* | 3 | 112 | 0 | 0 | 97 | 1 | 95
COc1ccccc1-n1c(CNC(=O)c2cccc([N+](=O)[O-])c2C)n[nH]c1=S | 26*[inhibitor] | -6 | 36*[inhibitor] | -33 | 0 | 96 | 1 | 98
CSCC[C@H](NC(=O)C1CCCC1)c1nc2ccccc2[nH]1 | 69*[inhibitor] | 0 | 68 | -16 | 3 | 108 | 5 | 104
O=C(NCCCN1CCN(c2ccc(F)cc2)CC1)C1CCCN(c2ncnc3c2nc2n3CCCCC2)C1 (configuration not stated) | 100 | -10 | 118 | 9 | 0 | x | x | x

Source: PubChem (NMMLSC)
